From PubChem BioAssay
Compounds with a hit are over-represented: about 0.71% of the library has one in this group of screens.
GALK inhibitor = blocks human galactokinase activity; P51570; hit rate 0.007% among 270,000; Potency, µM (series often up to 57.5 µM), actives largely listed as inhibitors; AID 1868; Purified GALK, Kinase-Glo residual ATP luminescence
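Human GALK (5 nM) with 35 uM ATP and 100 uM galactose in 20 mM HEPES pH 8.0, 5 mM MgCl2, 60 mM NaCl, 1 mM DTT, 0.01% BSA. After 1 h at room temperature, leftover ATP was read by Kinase-Glo Plus luminescence.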
USP2a block = USP2a (human) protease inhibition; AID 463254; hit rate 0.01% among 330,000; USP2 core, Ub-CHOP2 coupled fluorogenic reporter, 485/531; Potency, µM (highest dose often 38.3 µM), most hits filed as inhibitors
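USP2 core (10nM final) preincubated 30min RT with compound in 20mM Tris-HCl pH 8.0, 2mM CaCl2, 2mM beta-mercaptoethanol, 0.05% CHAPS; 25nM Ub-CHOP2 plus 25nM reporter substrate added, fluorescence (Ex485/Em531) read after 60min.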
Coupling enz = inhibits coupling enzyme system, counter-screen for aldolase hits | coupling enzyme system counterscreen, AmpLite Red fluorescence | activity change, negative = inhibition, % at 58.2 µM, hits read low | hit rate 0.67% among 290,000; in the data active = activity change below about -30%
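Counterscreen lacking aldolase: glyceraldehyde-3-phosphate coupling-enzyme reagent preincubated 10 min at RT with compound (at 57.5 uM final), then substrate/coupling system with AmpLite Red added; fluorescence read at 525/598 nm after 20 min RT.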
Eya2 phos inh = Eya2 (human) phosphatase inhibition; O00167; AID 488837; recombinant Eya2, OMFP fluorescence dephosphorylation (OMFP is methylfluorescein phosphate); hit rate 0.006% among 330,000; Potency, µM (highest dose often 76.9 µM), most hits filed as inhibitors
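Eya2 (0.2 uM) preincubated 10 min at ambient with compound, then OMFP substrate added at 50 uM; 10 min reaction in 50 mM HEPES pH 7.5, 50 mM NaCl, 5 uM MgCl2, 0.05% BSA, 1 mM DTT. Fluorescence read at Ex 485/Em 525 nm.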
USP1-UAF1 inh = USP1/UAF1 (human) deubiquitinase inhibition; recombinant USP1/UAF1, Ub-Rhodamine cleavage fluorescence; Potency, µM (highest dose often 57.1 µM), actives largely listed as inhibitors; hit rate 0.23% among 390,000; also: nearly all actives have a fitted effect of over 60% in size
Target sequence (O94782 whole entry, looked up): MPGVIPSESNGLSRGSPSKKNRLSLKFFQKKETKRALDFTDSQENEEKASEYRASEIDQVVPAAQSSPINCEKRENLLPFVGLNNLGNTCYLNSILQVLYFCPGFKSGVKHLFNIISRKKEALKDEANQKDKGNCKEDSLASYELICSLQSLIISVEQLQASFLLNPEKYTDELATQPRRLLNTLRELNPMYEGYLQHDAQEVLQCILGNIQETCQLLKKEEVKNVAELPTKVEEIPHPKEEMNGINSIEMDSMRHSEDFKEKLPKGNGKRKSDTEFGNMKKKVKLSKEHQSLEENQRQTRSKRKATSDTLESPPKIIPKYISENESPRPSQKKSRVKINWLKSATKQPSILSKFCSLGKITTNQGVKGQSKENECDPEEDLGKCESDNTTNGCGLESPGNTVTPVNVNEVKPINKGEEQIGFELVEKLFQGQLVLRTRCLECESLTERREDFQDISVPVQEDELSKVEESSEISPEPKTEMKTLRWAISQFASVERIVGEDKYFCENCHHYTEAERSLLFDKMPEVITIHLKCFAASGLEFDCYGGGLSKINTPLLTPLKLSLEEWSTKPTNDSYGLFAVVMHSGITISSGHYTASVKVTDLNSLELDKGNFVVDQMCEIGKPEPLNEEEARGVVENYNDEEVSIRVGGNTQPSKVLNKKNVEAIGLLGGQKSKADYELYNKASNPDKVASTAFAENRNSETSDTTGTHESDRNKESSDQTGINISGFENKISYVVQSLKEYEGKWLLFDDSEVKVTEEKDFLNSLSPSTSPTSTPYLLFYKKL
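Step one: compound is pinned into 1nM USP1/UAF1 in HEPES pH 7.8 buffer with TCEP. Step two: 15 min room-temperature incubation. Step three: Ub-Rho (150nM final) starts cleavage, tracked by fluorescence over six one-minute reads.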
PI4K2A block = inhibitors of human PI4K2A | Q9BTU6 | purified PI4K2A, ADP-Glo luminescence, 1 h; active compounds read low | activity change, negative = inhibition, % at 76.9 µM | hit rate 0.13% among 420,000; in the data active = activity change below about -50%; inconclusive = mostly about -30% to -49%
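Compounds are screened against recombinant PI4K2A using PI as substrate and ATP, the latter dispensed at 300 microM. Reactions run one hour at ambient temperature before ADP-Glo detection; full inhibition defined by wells lacking enzyme.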
Numbers stand for hits. Unless noted, calls follow the shape of the dose curve; as a rule, active = well fitted curve in the direction sought with a large enough effect; inconclusive = small, poorly fitted or top-dose-only effect, or another doubt; inactive = no such curve, though single readings can be large; an effect the other way counts as inactive or inconclusive.

`COC(=O)[C@@H]1CC[C@H](C)[C@@H](c2ccc(C)cc2)N1C(=O)c1ccc(/C=N\OC[C@@H](C)[C@H](OCc2ccccc2)C(C)C)cc1` gave Coupling enz inactive.
`O=C(O)c1ccc(N/N=C/c2ccc3nccnc3c2)cc1` gave GALK inhibitor inactive, USP2a block inactive, Coupling enz inactive, Eya2 phos inh inactive, USP1-UAF1 inh inactive and PI4K2A block -55.
For COc1ccc2cc1Oc1cc3c(cc1OC)CC[N+](C)(C)[C@H]3Cc1ccc(cc1)Oc1c(OC)c(OC)cc3c1[C@@H](C2)[N+](C)(C)CC3 the results were PI4K2A block inactive.
For c1c2c(cc3sc(N4CCOCC4)nc13)OCCO2 the results were GALK inhibitor inactive, USP2a block inactive, Coupling enz inactive, Eya2 phos inh inactive, USP1-UAF1 inh inactive and PI4K2A block -51.
c1ccc(Nc2nc(-c3ccc4c(c3)OCO4)nc3ccccc23)cc1 was read as Coupling enz inactive.
For CC12C=C(/C=C/C=C/c3ccccc3)C(C)(C1)C(/C=C/c1ccccc1)CC2=O (centres undefined) the results were Coupling enz inactive.
O=C1NC(=O)C2(N1)C(=O)c1cccc3cccc2c13 (centres undefined) was read as USP1-UAF1 inh 35.5µM and PI4K2A block inactive.
For CCCCOc1cc(=O)[nH]c(=O)[nH]1 the results were GALK inhibitor inactive, USP2a block inactive, Coupling enz inactive, Eya2 phos inh inactive, USP1-UAF1 inh inactive and PI4K2A block -51.2.
`Cc1cccc(OCC(O)CNC(C)(C)C)c1C` (centres undefined) gave PI4K2A block inactive.
Screening CCN(CC)c1ccc(/C=C(/C#N)C(=O)NC(C)C)o1 returned GALK inhibitor inactive, USP2a block inconclusive, Coupling enz inactive, Eya2 phos inh inactive, USP1-UAF1 inh 25.1µM and PI4K2A block inactive.
CC(=O)CC[C@H]1CC[C@]2(CCCN(C(=O)C(C)(C)C)C2)O1 was read as PI4K2A block inactive.
CCCC/C=C/[C@H](c1ccccc1)[C@H](CO)Cc1ccc2ccccc2c1 was read as Coupling enz inactive.
Screening COc1ccc2nc(N3CCCCC3)c(C#N)cc2c1 returned GALK inhibitor inactive, USP2a block inactive, Coupling enz -33.2, Eya2 phos inh inactive, USP1-UAF1 inh inactive and PI4K2A block inactive.
Screening Cn1cccc1/C=C1\CCc2ccccc2C1=O returned GALK inhibitor inactive, USP2a block inactive, Coupling enz inactive, Eya2 phos inh inactive, USP1-UAF1 inh inactive and PI4K2A block -55.9.
Screening Cc1ccsc1/C=N/NC(=O)CSCc1ccc(Cl)cc1 returned GALK inhibitor inactive, USP2a block inactive, Coupling enz -34.3, Eya2 phos inh inactive, USP1-UAF1 inh inactive and PI4K2A block inactive.
Screening COc1ccccc1C=C1CCc2ccccc2C1=O returned PI4K2A block -62.6.
`S=C(NC1CCCCC1)N1CCN(c2ccccn2)CC1` gave GALK inhibitor inactive, USP2a block inactive, Coupling enz -40.6, Eya2 phos inh inactive, USP1-UAF1 inh inactive and PI4K2A block inactive.
COC(CNC(=O)c1ccc2c3c(onc13)-c1ccccc1C2=O)OC was read as GALK inhibitor inactive, USP2a block inactive, Coupling enz inactive, Eya2 phos inh inactive, USP1-UAF1 inh 17.8µM and PI4K2A block inconclusive.
Screening O=C(O)c1ccc(Nc2cnc3ccccc3n2)cc1 returned GALK inhibitor inactive, USP2a block inactive, Coupling enz inactive, Eya2 phos inh inactive, USP1-UAF1 inh inactive and PI4K2A block -55.1.
`CCOC(=O)CC(=O)CSc1nc2ccc(C)cc2cc1C#N` gave GALK inhibitor inactive, USP2a block inactive, Coupling enz inactive, Eya2 phos inh inactive, USP1-UAF1 inh 28.2µM and PI4K2A block inactive.
For C/C(CCN1CCCCc2nc(C)c(C)cc21)=N\O[C@@H](C)c1cc(-c2c(C)cc(C)cc2C)no1 the results were Coupling enz inactive.
CC(=O)OCC1OC(c2cc(C)cc(C)c2)C=CC1OC(C)=O (centres undefined) was read as Coupling enz inactive.
Screening CC(C)NC[C@H](O)c1cc(O)cc(O)c1 returned Coupling enz inactive.
CCC(C)NC(=O)c1c(F)c(F)c(F)c(F)c1F (centres undefined) was read as GALK inhibitor inactive, USP2a block inactive, Coupling enz inactive, Eya2 phos inh inactive, USP1-UAF1 inh inactive and PI4K2A block -63.
`O=C1/C(=C/c2ccco2)CCc2ccccc21` gave USP2a block inactive, Coupling enz inactive, Eya2 phos inh inactive, USP1-UAF1 inh inactive and PI4K2A block -53.6.
For COc1c(O)cc(O)cc1O the results were Coupling enz inactive.
`COc1ccc2nc(N3CCCC3)c(C#N)cc2c1` gave GALK inhibitor inactive, USP2a block inactive, Coupling enz inactive, Eya2 phos inh inactive, USP1-UAF1 inh 28.2µM and PI4K2A block inactive.
Screening CN(C)CC/C=C1/c2ccccc2Sc2c(O)cc(Cl)cc21 returned GALK inhibitor inactive, USP2a block inactive, Coupling enz -30.8, Eya2 phos inh inactive, USP1-UAF1 inh inactive and PI4K2A block inactive.
`O=C1c2cccc([N+](=O)[O-])c2C(=O)N1C1CCCCC1` gave GALK inhibitor inactive, USP2a block inactive, Coupling enz inactive, Eya2 phos inh inactive, USP1-UAF1 inh inactive and PI4K2A block inactive.
For CC(C)[C@@H](OCc1ccccc1)[C@H](C)CO/N=C1/[C@H]2OC2[C@@H](O)[C@H]2[C@H]1CCn1c(=O)n(-c3ccccc3)c(=O)n12 (some centres undefined) the results were Coupling enz inactive.
`CC/C(=C\C(=O)c1ccncc1)Nc1ccc(O)cc1` gave GALK inhibitor inactive, USP2a block inactive, Coupling enz inactive, Eya2 phos inh inactive, USP1-UAF1 inh inactive and PI4K2A block -50.3.
For CO[C@@H]1/C=C\CC(=O)N[C@@H](C)C(=O)OC[C@H](NS(=O)(=O)c2ccc(C)cc2)[C@H](C)/C=C\CC(=O)OC[C@H]1C the results were Coupling enz inactive.
